Measurements reported in PubChem BioAssay (EPA / NIEHS).
Values joined by “and” are separate entries in the source; they are usually repeats but may differ in a detail not shown here. Equal values may be shown once. Records with an inconclusive call do not appear. The source holds several records for some structures; these can differ, active in one and inactive in another. Active and inactive are the calls of the source. The calls were made as follows, unless noted: active = hit-call score of the fitted dose curve at least 0.9, where 1 is the maximum; inconclusive = response in the unintended direction; inactive = score below 0.9.

Experiments:
[1] = target: Cytochrome P450 2C19 (Homo sapiens) (UniProt P33261); test: NVS_ADME_hCYP2C19: NovaScreen (NVS) CYP450-related Enzyme Activity (ADME) Assay for human CYP2C19 (AID 2283113);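 as to AC50: potency for inhibition seen as loss of fluorescent signal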
Method in brief: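 Cell-free assay of recombinant human CYP2C19 expressed in insect cells, with a fluorogenic substrate; fluorescence intensity read 1 hour after dosing. Loss of signal relative to acetonitrile negative control indicates inhibition. Primary screen at 10 uM in duplicate, then concentration series.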

[2] = target: Androgen Receptor/SRC-1 Co-activator, AR (gene 367) (UniProt P10275); test: OT_AR_ARSRC1_0960: Odyssey Thera (OT) 16-hour HEK293T Protein-Complementation Assay for Androgen Receptor/SRC-1 Co-activator (AID 2283353);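 also: actives raise the signal above DMSO so potency reflects increased AR and SRC-1 complex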
Androgen Receptor/SRC-1 Co-activator, AR (gene 367), sequence (P10275 whole entry, looked up, the tested form may be a part): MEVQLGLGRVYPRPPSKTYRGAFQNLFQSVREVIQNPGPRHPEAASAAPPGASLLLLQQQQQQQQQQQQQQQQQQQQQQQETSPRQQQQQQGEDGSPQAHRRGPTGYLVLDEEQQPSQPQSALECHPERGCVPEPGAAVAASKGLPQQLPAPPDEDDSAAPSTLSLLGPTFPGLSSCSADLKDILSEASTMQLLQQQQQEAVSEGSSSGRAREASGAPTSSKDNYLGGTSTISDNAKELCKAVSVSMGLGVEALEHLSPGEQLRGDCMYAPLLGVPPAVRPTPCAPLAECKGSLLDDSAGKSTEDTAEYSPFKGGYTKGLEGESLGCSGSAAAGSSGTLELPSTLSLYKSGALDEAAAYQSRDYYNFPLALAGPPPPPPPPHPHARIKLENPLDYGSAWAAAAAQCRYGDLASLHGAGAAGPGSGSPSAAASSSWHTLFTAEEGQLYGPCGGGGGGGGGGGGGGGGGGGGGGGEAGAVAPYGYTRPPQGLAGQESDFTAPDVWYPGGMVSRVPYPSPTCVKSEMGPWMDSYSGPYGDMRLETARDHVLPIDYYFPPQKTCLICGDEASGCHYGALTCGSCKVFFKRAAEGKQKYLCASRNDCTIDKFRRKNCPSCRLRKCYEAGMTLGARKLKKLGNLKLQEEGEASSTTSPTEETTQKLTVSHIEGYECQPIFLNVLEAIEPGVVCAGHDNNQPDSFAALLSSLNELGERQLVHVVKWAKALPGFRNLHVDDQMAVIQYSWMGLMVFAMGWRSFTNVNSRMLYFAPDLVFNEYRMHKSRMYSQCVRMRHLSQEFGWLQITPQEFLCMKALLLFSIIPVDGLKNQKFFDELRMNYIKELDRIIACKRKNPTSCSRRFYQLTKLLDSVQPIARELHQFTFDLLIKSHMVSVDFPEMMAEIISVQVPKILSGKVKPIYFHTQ
Method in brief: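 Readout: 488 nm nuclear-to-cytoplasmic fluorescence ratio from imaging of at least 400 cells per image, 16 h post-dose. Reporter is Venus YFP complementation between AR and SRC-1 fusions, stably expressed in HEK293T; activity scored upward relative to DMSO.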

[3] = target: Androgen Receptor/SRC-1 Co-activator, AR (gene 367) (UniProt P10275); test: OT_AR_ARSRC1_0480: Odyssey Thera (OT) 8-hour HEK293T Protein-Complementation Assay for Androgen Receptor/SRC-1 Co-activator (AID 2283354);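 also: hits raise the complementation signal above DMSO so AC50 marks enhancers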
Method in brief: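 Reconstituted split-Venus YFP signal from AR–SRC-1 interaction, read by imaging 8 h post-dose in stable HEK293T lines. The 488 nm nucleus-to-cytoplasm ratio (≥400 cells/image) was fitted upward against DMSO.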

[4] = target: Agonist Androgen Response Element (ARE), AR (gene 367) (UniProt P10275); test: OT_AR_ARELUC_AG_1440: Odyssey Thera (OT) 24-hour CHO-K1 Luciferase Assay for Agonist Androgen Response Element (ARE) (AID 2283379)
Agonist Androgen Response Element (ARE), AR (gene 367), sequence (P10275 whole entry, looked up): as the sequence (P10275 whole entry, looked up, the tested form may be a part) above
Method in brief: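 Readout: luciferase bioluminescence from CHO-K1 ARE-luc cells, measured 24 h post-dosing; agonism = increased mean luminescence vs DMSO controls, fitted in positive direction.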

[5] = target: AR (gene 367) (UniProt P10275); test: ACEA_AR_antagonist_80hr: ACEA Biosciences xCELLigence Real-Time Cell Analysis on Androgen Receptor Antagonism for Proliferation (AID 2283787);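 also: 22Rv1 human prostate cancer cells with growth followed by electrical impedance; hits lower the impedance growth signal relative to DMSO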
AR (gene 367), sequence (P10275 whole entry, looked up): as the sequence (P10275 whole entry, looked up, the tested form may be a part) above
Method in brief: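 Impedance-based real-time growth of 22Rv1 prostate cells, read 80 h after dosing. Eight concentrations, 1:4 series, top 100 uM final (0.5% DMSO), n = 2; signal decrease scored against DMSO.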

[6] = CCTE_Harrill_HTTr_CellCount_MCF7: CCTE's Cell Proliferation Assessment for the High-Throughput Transcriptomics (HTTr) Platform, Harrill Lab (AID 2284012);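 also: count of Hoechst-stained nuclei per well by high-content imaging in MCF-7 cells; cells exposed to compound for six hours; intended direction is loss of nuclei count meaning fewer cells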
Method in brief: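 Readout: Hoechst nuclear count by high-content imaging. MCF-7, 8-point dilution series, 6 h exposure. Bidirectional fit vs DMSO baseline.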

[7] = CCTE_Deisenroth_AIME_384WELL_CTox_Active: Cytotoxicity Assessment (CTOX) in CCTE's 384-well Estrogen Receptor Transactivation Assay with AIME metabolic competence (metabolism positive), Deisenroth Lab (AID 2284037);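 also: chemicals first conditioned 2 h by alginate-bound induced rat liver S9 before cells; activity means signal loss indicating cell death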
Method in brief: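 Cytotoxicity in VM7Luc4E2 breast cells, 24 hour, measured as protease-substrate fluorescence loss, after 2-hour metabolic conditioning with induced rat hepatic S9 in alginate microspheres. Concentrations 0.002 - 200 uM, 10 points, bidirectional fitting.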

[8] = CCTE_Deisenroth_AIME_384WELL_CTox_Inactive: Cytotoxicity Assessment (CTOX) in CCTE's 384-well Estrogen Receptor Transactivation Assay without AIME metabolic competence (metabolism negative), Deisenroth Lab (AID 2284039);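 also: cell viability via live-cell protease substrate cleaved to fluorescent probe; cells exposed 24 h to medium preincubated 2 h with alginate-water beads without S9; loss of fluorescence signal means loss of viability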
Method in brief: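 Metabolism-negative arm: chemicals (10-point, 0.002 - 200 uM) preincubated 2 h with alginate-water lids, medium moved onto VM7Luc4E2 cells for 24 h. Fluorescent live-cell protease readout; bidirectional curve fit.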

[9] = target: Retinoic acid receptor alpha (Homo sapiens) (UniProt P10276); test: ATG_RARa_TRANS: Attagene TRANS-FACTORIAL HepG2 Assay for human Retinoic Acid Receptor alpha (RARa) (AID 2283005)
Retinoic acid receptor alpha (Homo sapiens), sequence (P10276 whole entry, looked up, the tested form may be a part): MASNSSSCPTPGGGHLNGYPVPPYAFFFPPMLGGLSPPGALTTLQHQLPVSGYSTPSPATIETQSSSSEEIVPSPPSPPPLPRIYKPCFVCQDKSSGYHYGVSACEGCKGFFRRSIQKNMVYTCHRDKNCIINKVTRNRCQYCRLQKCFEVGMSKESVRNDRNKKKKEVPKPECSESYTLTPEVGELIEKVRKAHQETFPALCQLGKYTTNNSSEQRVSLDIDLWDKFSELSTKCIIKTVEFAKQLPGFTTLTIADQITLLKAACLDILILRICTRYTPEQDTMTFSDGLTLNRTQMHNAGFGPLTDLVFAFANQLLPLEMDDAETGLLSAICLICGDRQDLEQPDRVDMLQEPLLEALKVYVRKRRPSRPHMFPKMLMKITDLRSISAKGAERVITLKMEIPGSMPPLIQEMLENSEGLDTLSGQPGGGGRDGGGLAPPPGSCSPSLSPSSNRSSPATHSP
Method in brief: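 Reporter transcripts, measured by RT-PCR with fluorescent labeling and capillary electrophoresis after 24 h dosing, reflect activity of an exogenous human RARa–GAL4 fusion in transiently transfected HepG2. Fitted for increase relative to DMSO.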

[10] = target: Nucleoli Translocation, AR (gene 367) (UniProt P10275); test: UPITT_HCI_U2OS_AR_TIF2_Nucleoli_Agonist: University of Pittsburgh U2OS Androgen Receptor-Transcriptional Intermediary Factor 2 (AR-TIF2) Agonism High Content Imaging Assay for Nucleoli Translocation (AID 2283998)
Nucleoli Translocation, AR (gene 367), sequence (P10275 whole entry, looked up, the tested form may be a part): as the sequence (P10275 whole entry, looked up, the tested form may be a part) above
Method in brief: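 Cells express human AR fused to red fluorescent protein and TIF2 fused to GFP. Red fluorescence in the nucleolar region was quantified by high-content imaging and fitted as gain-of-signal against a DMSO baseline. Compounds were tested at 0.195 to 50 uM final (0.5% DMSO).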

[11] = target: Ratio of Nucleoli Translocation and Cytoplasm, AR (gene 367) (UniProt P10275); test: UPITT_HCI_U2OS_AR_TIF2_Nucleoli_Cytoplasm_Ratio_Antagonist: University of Pittsburgh U2OS Androgen Receptor-Transcriptional Intermediary Factor 2 (AR-TIF2) Antagonism High Content Imaging Assay for Ratio of Nucleoli Translocation and Cytoplasm (AID 2283999);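 also: antagonists lower the DHT-driven ratio of nucleolar to cytoplasmic red signal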
Ratio of Nucleoli Translocation and Cytoplasm, AR (gene 367), sequence (P10275 whole entry, looked up): as the sequence (P10275 whole entry, looked up, the tested form may be a part) above
Method in brief: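 Read-out is the ratio of nucleolar to cytoplasmic AR-RFP fluorescence, imaged by high-content microscopy in U2OS cells coexpressing TIF2-GFP. Single-point 20 uM screen, triplicate confirmation, then 0.195–50 uM dose response; activity referenced to DHT baseline.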

[12] = target: Ratio of Nucleoli Translocation and Cytoplasm, AR (gene 367) (UniProt P10275); test: UPITT_HCI_U2OS_AR_TIF2_Nucleoli_Cytoplasm_Ratio_Agonist: University of Pittsburgh U2OS Androgen Receptor-Transcriptional Intermediary Factor 2 (AR-TIF2) Agonism High Content Imaging Assay for Ratio of Nucleoli Translocation and Cytoplasm (AID 2284000);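 also: hits raise the red nucleolar to cytoplasm ratio above vehicle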
Method in brief: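 Compounds tested at 20 uM final in primary screen (0.2% DMSO) and 0.195-50 uM final in dose-response (0.5% DMSO). Imaging of human U2OS cells bearing RFP-AR and GFP-TIF2; endpoint is nucleoli/cytoplasm red signal ratio, positive direction relative to DMSO.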

[13] = CEETOX_H295R_MTT_cell_viability: Viability Assessment in the CeeTox HT-H295R MTT Assay (AID 2283718; active = hit-call score of the fitted dose curve at least 0.9, where 1 is the maximum; inactive = score below 0.9;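 as to AC50: curve fitted both ways so AC50 may mark viability loss or gain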)
Method in brief: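 MTT reduction (0.5 mg/ml, 4 h at 37 C; absorbance at 570 and 650 nm) gave viability as background-corrected percent change versus controls. H295R cells had 48 h forskolin (10 uM) prestimulation, then 48 h chemical exposure at 0.1% DMSO.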

[14] = ATG_M_32_XSP2: Attagene TRANS-FACTORIAL Multi-Species (XSP2) HepG2 Assay for M19 Transcription Factor (Internal Marker) (AID 2283826)
Method in brief: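 HepG2 cells transiently transfected with GAL4-UAS reporter transcription units, dosed with compound for 24 h in presence of 3 nM 6-alpha-fluorotestosterone and 1.5 nM norgestrel; reporter mRNA quantified by RT-PCR, FAM labelling, HpaI digestion and capillary electrophoresis.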

[15] = CCTE_Padilla_ZF_Score.General: CCTE's 144 Hour Post-fertilization zebrafish Assay Score for General Malformation, Padilla Lab (AID 2284411; active = hit-call score of the fitted dose curve at least 0.9, where 1 is the maximum; inactive = score below 0.9)
Method in brief: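 Malformation, death and hatching were scored at 6 dpf by two blinded observers under a stereo microscope. Embryos were dosed singly from 6-8 hpf in sealed plates of 10% Hanks' at 26C and rinsed on 5 dpf; DMSO baseline.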

[16] = target: bovine Estrogen Receptor (ER), ESR1 (gene 407238) (UniProt P49884); test: NVS_NR_bER: NovaScreen (NVS) Nuclear Receptor Binding Assay for bovine Estrogen Receptor (ER) (AID 2283345);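 also: actives lower the bound radioligand count which means they displace the ER ligand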
bovine Estrogen Receptor (ER), ESR1 (gene 407238), sequence (P49884 whole entry, looked up): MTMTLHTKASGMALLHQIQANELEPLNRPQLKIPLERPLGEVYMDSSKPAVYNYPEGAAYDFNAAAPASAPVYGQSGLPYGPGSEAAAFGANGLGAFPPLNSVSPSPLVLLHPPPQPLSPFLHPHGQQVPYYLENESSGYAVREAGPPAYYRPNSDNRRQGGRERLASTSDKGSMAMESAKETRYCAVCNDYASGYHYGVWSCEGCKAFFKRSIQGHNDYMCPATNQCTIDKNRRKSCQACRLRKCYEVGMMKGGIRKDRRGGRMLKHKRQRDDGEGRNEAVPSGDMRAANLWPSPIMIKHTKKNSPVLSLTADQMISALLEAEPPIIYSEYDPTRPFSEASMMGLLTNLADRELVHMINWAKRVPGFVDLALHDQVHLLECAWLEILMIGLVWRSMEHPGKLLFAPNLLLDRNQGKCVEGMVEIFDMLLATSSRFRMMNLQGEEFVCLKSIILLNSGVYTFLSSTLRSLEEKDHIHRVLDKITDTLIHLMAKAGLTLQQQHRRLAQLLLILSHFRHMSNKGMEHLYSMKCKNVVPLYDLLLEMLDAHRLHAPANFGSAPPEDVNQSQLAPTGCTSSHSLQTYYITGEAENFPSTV
Method in brief: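 Scintillation counting of displaced radioligand gave the readout; bovine uterine membrane extract supplied the receptor. Measured 18 h post-dose, normalized to DMSO baseline. Single 25 uM duplicate screen preceded concentration-response follow-up.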

[17] = target: rat Monoamine Oxidase, MAO-B, Central (MAOBC), Maob (gene 25750) (UniProt P19643); test: NVS_ENZ_rMAOBC: NovaScreen (NVS) Enzymatic Assay for rat Monoamine Oxidase, MAO-B, Central (MAOBC) (AID 2283238)
rat Monoamine Oxidase, MAO-B, Central (MAOBC), Maob (gene 25750), sequence (P19643 whole entry, looked up): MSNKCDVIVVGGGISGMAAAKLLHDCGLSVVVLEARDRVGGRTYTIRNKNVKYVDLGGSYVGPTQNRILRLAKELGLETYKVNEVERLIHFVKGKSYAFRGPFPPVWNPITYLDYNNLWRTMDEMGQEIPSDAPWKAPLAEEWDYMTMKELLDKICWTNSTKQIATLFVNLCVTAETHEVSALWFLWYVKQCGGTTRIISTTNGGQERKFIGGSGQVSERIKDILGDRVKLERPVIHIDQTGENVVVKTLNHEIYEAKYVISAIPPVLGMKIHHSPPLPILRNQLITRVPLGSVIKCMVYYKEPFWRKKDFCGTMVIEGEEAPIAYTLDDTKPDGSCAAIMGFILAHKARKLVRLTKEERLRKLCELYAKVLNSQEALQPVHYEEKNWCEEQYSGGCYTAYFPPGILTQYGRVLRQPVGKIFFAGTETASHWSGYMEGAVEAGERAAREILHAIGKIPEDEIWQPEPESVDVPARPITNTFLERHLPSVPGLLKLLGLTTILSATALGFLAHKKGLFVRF
Method in brief: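 Actives from a duplicate 25 uM screen went on to singleton concentration-response with a 50 uM maximum. Enzyme source was rat brain tissue MAO-B, assayed cell-free. Radiolabelled product was counted by scintillation 1.17 h post-dose, with signal loss relative to DMSO.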

[18] = target: rat CYP2D1, Cyp2d1 (gene 266684) (UniProt P10633); test: NVS_ADME_rCYP2D1: NovaScreen (NVS) CYP450-related Enzyme Activity (ADME) Assay for rat CYP2D1 (AID 2283122)
rat CYP2D1, Cyp2d1 (gene 266684), sequence (P10633 whole entry, looked up): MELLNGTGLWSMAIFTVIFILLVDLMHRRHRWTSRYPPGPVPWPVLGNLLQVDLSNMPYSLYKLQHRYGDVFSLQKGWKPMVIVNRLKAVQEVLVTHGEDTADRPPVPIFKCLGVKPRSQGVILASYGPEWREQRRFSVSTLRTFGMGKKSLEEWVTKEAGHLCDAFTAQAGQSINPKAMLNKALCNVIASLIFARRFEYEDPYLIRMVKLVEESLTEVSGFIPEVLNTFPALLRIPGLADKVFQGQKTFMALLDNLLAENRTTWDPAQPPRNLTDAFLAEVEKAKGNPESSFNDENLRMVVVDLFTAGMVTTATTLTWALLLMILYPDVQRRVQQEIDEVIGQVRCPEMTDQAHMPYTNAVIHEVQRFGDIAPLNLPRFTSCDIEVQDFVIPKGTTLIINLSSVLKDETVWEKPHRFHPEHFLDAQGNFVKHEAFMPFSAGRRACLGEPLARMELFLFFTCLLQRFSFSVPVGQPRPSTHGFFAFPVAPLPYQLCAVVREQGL
Method in brief: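 Rat CYP2D1 enzyme activity measured by fluorescence intensity in a cell-free format, 0.75 h post-dosing, acetonitrile as negative control. Screening at 10 uM in duplicate, with actives followed in concentration series up to 20 uM.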

[19] = test system: rat Monoamine Oxidase, MAO-A, Central (MAOAC), gene 29253; test: NVS_ENZ_rMAOAC: NovaScreen (NVS) Enzymatic Assay for rat Monoamine Oxidase, MAO-A, Central (MAOAC) (AID 2283243);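 also: potency refers to inhibition seen as signal drop below DMSO baseline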
Method in brief: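 Scintillation read-out of MAO-A activity in rat brain lysate, 1.5 h post-dosing. Primary single-concentration screen: 25 uM, duplicate; actives re-tested in concentration series. DMSO = negative control/baseline.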

[20] = target: rat CYP1A2, Cyp1a2 (gene 24297) (UniProt P04799); test: NVS_ADME_rCYP1A2: NovaScreen (NVS) CYP450-related Enzyme Activity (ADME) Assay for rat CYP1A2 (AID 2283115)
rat CYP1A2, Cyp1a2 (gene 24297), sequence (P04799 whole entry, looked up): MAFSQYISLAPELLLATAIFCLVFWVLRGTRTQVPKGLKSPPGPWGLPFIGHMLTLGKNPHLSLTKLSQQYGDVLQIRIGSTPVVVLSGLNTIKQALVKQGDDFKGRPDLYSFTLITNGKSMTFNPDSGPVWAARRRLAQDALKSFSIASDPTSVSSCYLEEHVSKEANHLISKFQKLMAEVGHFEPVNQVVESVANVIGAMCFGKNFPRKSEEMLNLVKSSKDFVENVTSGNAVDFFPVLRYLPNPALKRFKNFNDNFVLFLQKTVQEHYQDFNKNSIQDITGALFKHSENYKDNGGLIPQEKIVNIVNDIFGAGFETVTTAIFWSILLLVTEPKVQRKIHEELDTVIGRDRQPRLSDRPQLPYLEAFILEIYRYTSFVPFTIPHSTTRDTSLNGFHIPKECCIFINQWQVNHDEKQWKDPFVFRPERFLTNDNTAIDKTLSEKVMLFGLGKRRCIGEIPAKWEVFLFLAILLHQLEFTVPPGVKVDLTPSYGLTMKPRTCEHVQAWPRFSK
Method in brief: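 Primary testing ran in duplicate at 10 uM, with actives re-tested across concentration series. Fluorescence intensity from substrate turnover by recombinant protein, measured 1 hour post-dosing, with signal loss scored against acetonitrile vehicle.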

## CC1(C)[C@H](C(=O)O[C@H](C#N)c2cccc(Oc3ccccc3)c2)[C@@H]1C=C(Br)Br
[1]
  AC50: 0.134 µM (active)
  outcome: inactive
[2]
  outcome: inactive
[3]
  outcome: inactive
[4]
  outcome: inactive
[5]
  AC50: 50 µM (active)
  outcome: inactive

## Nc1ccccc1
[6]
  outcome: inactive
[7]
  outcome: inactive
[8]
  outcome: inactive

## O=C(NCNC(=O)NC1C(=O)NC(=O)N1CO)NC1C(=O)NC(=O)N1CO (configuration not stated)
[9]
  outcome: inactive
[2]
  outcome: inactive
[3]
  outcome: inactive
[4]
  outcome: inactive
[5]
  outcome: inactive
[10]
  outcome: inactive
[11]
  AC50: 50 µM (active)
[12]
  outcome: inactive

## CC(=O)c1cc2c(cc1C)C(C)(C)C(C)CC2(C)C (configuration not stated)
[13]
  outcome: inactive
[14]
  outcome: inactive

## C=COCCCl
[10]
  outcome: inactive
[11]
  outcome: inactive
[12]
  outcome: inactive
[15]
  outcome: inactive

## C[C@]12CCC(=O)C(O)=C1CC[C@@H]1[C@@H]2CC[C@]2(C)C(=O)CC[C@@H]12
[16]
  outcome: inactive
[6]
  outcome: inactive

## O=C1C=CC(=O)C=C1
[15]
  outcome: inactive

## Cc1ccc(C)c2ccccc12
[2]
  outcome: inactive
[3]
  outcome: inactive
[4]
  outcome: inactive
[10]
  outcome: inactive
[11]
  outcome: inactive
[12]
  outcome: inactive
[7]
  outcome: inactive
[8]
  outcome: inactive

## CCC[N+](=O)[O-]
[6]
  outcome: inactive

## c1cc(OCC2CO2)ccc1Cc1ccc(OCC2CO2)cc1 (configuration not stated)
[16]
  outcome: inactive

## O=C(O)c1cc[c]([Hg][Cl])cc1
[16]
  outcome: inactive

## COC(C)(C)CCC[C@H](C)C/C=C/C(C)=C/C(=O)OC(C)C
[1]
  AC50: 0.992 µM (active)

## CC(C)[C@@H](C(=O)O[C@@H](C#N)c1cccc(Oc2ccccc2)c1)c1ccc(Cl)cc1
[13]
  outcome: inactive
[6]
  outcome: inactive

## O=[N+]([O-])c1ccc(Cl)cc1
[7]
  outcome: inactive
[8]
  outcome: inactive

## O=S(=O)(O)OOS(=O)(=O)O
[7]
  outcome: inactive
[8]
  outcome: inactive

## C[N+](C)=CCl
[9]
  outcome: inactive

## O=c1c2ccccc2c(=O)c2c1cc(Cl)c1[nH]c3c([nH]c12)c(Cl)cc1c(=O)c2ccccc2c(=O)c13
[15]
  outcome: inactive

## Nc1c(Cl)c(Cl)c(Cl)c(Cl)c1Cl
[9]
  outcome: inactive

## C=CC(=O)OCCO
[13]
  AC50: 26.7 µM (active)

## CCN(CC)CCOc1ccc(C(=C(Cl)c2ccccc2)c2ccccc2)cc1
[17]
  AC50: 12.4 µM (active) [middle of 4 runs]
[14]
  outcome: inactive

## N#CSCSc1nc2ccccc2s1
[18]
  AC50: 0.926 µM (active)
[17]
  outcome: inactive
[19]
  AC50: 45.9 µM (active)

## CCC(C)c1cc([N+](=O)[O-])cc([N+](=O)[O-])c1OC(=O)OC(C)C (configuration not stated)
[20]
  outcome: inactive

## CCCCOCCOCCOCc1cc2c(cc1CCC)OCO2
[20]
  outcome: inactive
[18]
  AC50: 5.69 µM (active)

## O=c1c(-c2ccc(O)cc2)coc2cc(O)cc(O)c12
[17]
  AC50: 31.1 µM (active) and 25 µM (active)
[19]
  AC50: 10.6 µM (active) and 12.2 µM (active) and 2.7 µM (active)

## Cc1nc(-c2ccc3c(c2)CCN(CCC2CCC(NC(=O)/C=C/c4ccc(F)cc4)CC2)CC3)no1 (configuration not stated)
[19]
  outcome: inactive

## COC(=O)CSc1cc(N=c2sc(=O)n3n2CCCC3)c(F)cc1Cl
[20]
  outcome: inactive

## CO[Si](CCC1CCC2OC2C1)(OC)OC (configuration not stated)
[20]
  outcome: inactive

## CC(C)(c1ccc(O)cc1)c1ccc(O)cc1
[18]
  AC50: 10 µM (active)
[14]
  outcome: inactive

## Cc1nn(C)c(Oc2ccccc2)c1C=NOCc1ccc(C(=O)OC(C)(C)C)cc1
[18]
  outcome: inactive

## Oc1ccc2ccccc2c1
[17]
  AC50: 14.4 µM (active)
[19]
  AC50: 10.2 µM (active)
